DAX1 inh-1: inhibits human nuclear receptor DAX1; P51843; HEK293 Gal4-DAX1 luciferase reporter, luminescence; inhibition, % at 6.75 µM; 340,000 tested, 0.99% active; AID 504766;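 active means inhibition above the mean over all tested compounds plus 3 SD, cut at about 4.2% in these data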;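 further: 0% = DAX1-transfected cells with DMSO and 100% = empty-vector control cells with DMSO; inhibition shows as a rise in luminescence from relieved DAX1 repression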
Target sequence (P51843 207-470 limits assumed): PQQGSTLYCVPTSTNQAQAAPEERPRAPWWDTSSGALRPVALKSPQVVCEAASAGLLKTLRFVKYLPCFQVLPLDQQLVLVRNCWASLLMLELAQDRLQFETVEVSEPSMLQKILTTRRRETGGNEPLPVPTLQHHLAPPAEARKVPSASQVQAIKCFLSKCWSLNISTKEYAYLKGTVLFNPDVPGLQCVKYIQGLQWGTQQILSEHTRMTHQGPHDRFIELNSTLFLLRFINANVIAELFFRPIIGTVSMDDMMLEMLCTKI
hgDAF12 agonist: hgDAF-12 agonism, primary luciferase screen; 370,000 tested, 1.8% active; activation, % at 6.8 µM; AID 687014; HEK293 GAL4-hgDAF12 UAS-luciferase reporter, agonist luminescence; normalized to butyrate control;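 active means activation above a cutoff set at the mean of all screened compounds plus 3 SD, cut at about 10% in these data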;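 further: 0% = DMSO wells and 100% = sodium butyrate wells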
DAX1 inh-2: blocks DAX1 repression of SF-1 activated StAR promoter; HEK293T StAR-luciferase reporter, SF-1/DAX-1 repression relief; inhibition, % at 6.8 µM; 370,000 tested, 1.1% active;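 active means inhibition above the mean over all tested compounds plus 3 SD, cut at about 3.6% in these data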;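 further: 0% = DAX-1 cells with DMSO and 100% = cells lacking DAX-1 with DMSO; higher inhibition means more luminescence from relief of DAX-1 repression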
hcDAF12 agonist: activators of H. contortus DAF-12 nuclear receptor. 370,000 tested, 1.4% active. activation, % at 6.8 µM. HEK293 hcDAF-12 lit1-tk-luc reporter, luminescence; 0% DMSO, 100% Δ7-dafachronic acid;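 active means activation above the mean of all tested compounds plus 3 SD, cut at about 5.5% in these data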;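 further: 100% = response to 3 µM Δ7-dafachronic acid high control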
ssDAF12 agonist: activators of S. stercoralis DAF-12 nuclear receptor; HEK293 ssDAF-12/GRIP1 lit1-tk-luc reporter, luminescence; % of 3 µM dafachronic acid response; activation, % at 6.8 µM; 370,000 tested, 1% active;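 active means activation above the mean over all tested compounds plus 3 SD, cut at about 0.9% in these data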;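 further: 0% = DMSO-only wells and 100% = 3 µM delta7-dafachronic acid wells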
The depositor's hits bear a star; . = not tested or not shown. Sampled rows, rich in hits. Any-hit rate of the full collection: about 4.1%.

SMILES | DAX1 inh-1 | hgDAF12 agonist | DAX1 inh-2 | hcDAF12 agonist | ssDAF12 agonist
COc1ccc(-c2csc(Nc3ccc(C)cn3)n2)cc1 | 0.7 | 12.1* | 1.1 | 0.8 | -1.1
CC(C)CNC(=O)OCc1cn(Cc2ccccc2)nn1 | . | 9.0 | -0.2 | 1.6 | -1.1
O=C(CSc1nc2ccccc2o1)NN=C/C=C\c1ccccc1[N+](=O)[O-] | . | 7.9 | 0.9 | 4.9 | -0.1
Cc1cccc(NC(=O)NCCCN2CCN(c3ccc(F)cc3)CC2)c1 | . | 2.2 | -0.6 | -3.3 | -0.8
Cc1ccc(-n2c(SCC(=O)Nc3ccc(OCc4ccccc4)cc3)nnc2-c2ccccc2)cc1 | . | 1.8 | -0.7 | 0.0 | -1.5
CCn1c(SCC(N)=O)nc2cc(S(=O)(=O)N3CCOCC3)ccc21 | -1.8 | -4.9 | 1.0 | -0.5 | -1.1
O=C(NCc1ccc(F)cc1)c1ccncc1 | 4.4* | 2.9 | -0.4 | -0.6 | -0.6
N/C(=N\OCc1ccccc1)c1nonc1N | 1.2 | 10.6* | 2.0 | 1.8 | -0.9
N#C/C(=C\c1ccc[nH]1)C(=O)c1ccccc1 | 0.1 | 2.8 | 0.1 | 0.4 | -1.1
CCN(Cc1cn(Cc2ccccc2)nn1)S(=O)(=O)c1ccccc1Br | . | -3.8 | -0.6 | -3.0 | -0.4
Cc1ccc2nsnc2c1NC(=S)NC(=O)c1ccco1 | 0.5 | 0.8 | -0.2 | 2.1 | 0.6
COC(=O)[C@]12C[C@H](CC(=O)N3CCN(C(=O)c4ccco4)CC3)C(=O)N(Cc3ccc(Cl)cc3Cl)C1=C[C@H](COCc1ccccc1)O[C@@H]2C | . | 1.9 | -0.9 | -2.4 | -1.3
CCOC(=O)[C@]12CCCCC/C=C\1N(CCc1ccc(Cl)cc1)C(=O)[C@H]2CC(=O)NCCCN1CCCC1=O | . | -1.7 | -0.7 | -2.5 | -2.0
C=CCNC(=S)N1C[C@H]2CON(C)[C@H]2C[C@H]1c1ccccc1Br | . | -2.5 | 2.5 | -1.3 | -1.6
C=CCSc1[nH]c(=O)cc(C)c1C(N)=O | 5.1* | -0.8 | 0.0 | -1.1 | -0.4
COc1cccc(NC(=O)Nc2cccc(C)n2)c1 | 2.2 | 12.4* | 0.6 | 1.3 | -0.5
Nc1ccc2nc(CCc3ccccc3)[nH]c2c1 | 1.0 | 2.1 | -0.2 | 2.7 | -1.0
COc1ccccc1OCC(=O)Nc1ccc2c(c1)OCCO2 | 1.1 | 4.3 | 0.7 | 1.0 | -0.1
Cc1ccc(-c2nc(-c3ccccc3)no2)c(Cl)c1 | -1.1 | -4.9 | 0.1 | 1.3 | -1.2
COc1ccc(-c2cnc3c(c2)CCC3(C#N)C#N)cc1 | 7.3* | -3.5 | -0.2 | -1.5 | -1.4
CC(C)(C)c1ccc(-c2nnc(SCC(=O)Nc3ccc4c(c3)OCCO4)n2-c2ccc(Cl)cc2)cc1 | . | -2.4 | 0.4 | -1.0 | -1.5
CC1CCCCN1C(=O)c1cc(-c2ccc3c(c2)OCO3)on1 (stereo not given) | 3.2 | 11.1* | 2.1 | 5.0 | -0.2
C/C(=C/c1[nH]c(N)[n+](CC2CC2)c1Cc1ccccc1)Cn1[nH]c(=O)n(-c2ccccc2)c1=O | . | -4.0 | -1.1 | -2.5 | -1.8
O=C(CN(Cc1ccccc1)C(=O)c1csnn1)NCc1ccc2c(c1)OCO2 | -0.6 | 2.8 | -0.4 | 5.8* | 0.8
N/C(=N\OC(=O)Nc1ccccc1)c1ncc(C(F)(F)F)cc1Cl | 1.9 | 0.3 | 0.3 | 5.6* | -0.3
SMILES | DAX1 inh-1 | hgDAF12 agonist | DAX1 inh-2 | hcDAF12 agonist | ssDAF12 agonist
COc1ccc(C(=O)NCCC2=CCCCC2)cc1OC | 1.1 | 4.3 | 1.9 | 2.4 | 0.5
COc1ccc(OCc2cc(C(=O)N(C)Cc3cc(C4CC4)n[nH]3)no2)c(Cl)c1 | 1.5 | 8.0 | 4.2* | 4.1 | -1.2
O=C(O)c1cccc(Cn2c(Cl)c(/C=N/NC(=O)c3ccc(O)cc3)sc2=O)c1 | 4.6* | -4.4 | 0.0 | 0.3 | -1.4
CSCc1ccc(C(=O)NCCSc2ccc(Br)cc2)cc1 | 0.1 | 6.0 | 4.1* | 5.2 | -0.9
Cc1csc(C(C#N)C(=O)c2cc3ccccc3o2)n1 (stereo not given) | -0.7 | 4.3 | 3.9* | 3.5 | -0.8
COc1ccc(N=c2cc(-c3ccc(OC)cc3)oc3ccccc23)cc1 | 1.9 | 8.2 | -0.4 | -0.1 | 1.0*
O=C(O)CCCCC1SCC2NC(=O)NC21 (stereo not given) | 5.8* | -1.2 | 0.8 | 0.4 | -1.8
O=C(/C=C(\Nc1cccc(Cl)c1)c1ccccc1)c1ccccc1 | . | 6.9 | 3.7* | 0.0 | 0.2
CS(=O)(=O)Nc1ccc(C(=O)NCCc2ccccc2)cc1 | 2.1 | 10.8* | 0.7 | 3.3 | -0.3
CC1CN(CC(O)COC(c2ccc(Cl)cc2)c2ccc(Cl)cc2)CC(C)O1 (stereo not given) | -0.3 | -0.3 | -0.6 | -1.8 | -1.1
Cc1ccc(C)c(N(CC(=O)Nc2ccc(-c3nc4ccc(C)cc4s3)cc2)S(C)(=O)=O)c1 | -1.6 | 0.8 | -0.3 | -1.5 | 1.6*
CCOC(=O)n1ccc(C(=O)Nc2ccccc2F)n1 | -0.4 | 4.5 | 0.9 | 0.5 | -1.2
CC(=C1SC(=S)NC1=O)c1ccc(Cl)c(O)c1 | . | -0.3 | -1.7 | 2.0 | -0.7
COC(=O)c1sc(NC(=O)CSc2nnnn2C)nc1C | 0.0 | 9.7 | 0.5 | 5.6* | 0.3
O=[N+]([O-])c1ccc(O)c(Nc2ncnc3ccccc23)c1 | 1.9 | -2.0 | 0.6 | 3.1 | 1.1*
O=C1C[C@H](C(=O)Nc2ccc(Cl)cc2)[C@@H](c2ccccc2)O1 | . | 0.3 | -0.3 | 0.4 | -0.2
O=C(NCc1ccccc1)[C@@H]1CCCN1C(=O)[C@H]1CCCN1C(=O)c1cccc2ccccc12 | . | -2.1 | -1.0 | 1.7 | -0.7
CC(C)(C)Nc1nc(Cl)nc(Nc2ccccc2)n1 | 2.0 | 10.9* | 1.8 | 3.9 | -0.2
Cc1ccc(Cn2cc(CN3[C@@H](CC(C)C)COc4cc(Br)ccc4S3(=O)=O)nn2)cc1 | . | 5.7 | 0.1 | 0.2 | -1.0
O=C(NC(=S)NCc1cccnc1)c1cccc2ccccc12 | 6.1* | 1.6 | -0.3 | 4.0 | 0.0
Cc1nnsc1-c1c(C(=O)N2CCOCC2)c(C)nn1-c1ccccc1 | -0.3 | 0.6 | 0.2 | 0.1 | -1.1
Cc1ccc(-n2nc(CC#N)c(C#N)c2N)cc1Cl | 0.1 | -0.9 | 0.0 | 4.5 | 1.3*

Compound activity as filed in PubChem.
